GDH-TPI counter = counter-screen for M. tuberculosis FBA inhibitors: GDH-TPI coupled enzymes; inhibition, % at 4.8 µM; actives 1.2% (n = 360,000); AID 588335; GDH-TPI coupled enzyme counterscreen, NADH absorbance; in the data active = inhibition above about 30%;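 note: 0% = DMSO wells and 100% = wells lacking the enzyme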
SARS 3CLpro inh = SARS-CoV 3CLpro protease inhibition. P0C6X7. recombinant SARS-CoV 3CLpro, quenched FRET peptide cleavage. inhibition, % at 6 µM. actives 0.14% (n = 290,000). AID 1706; in the data active = inhibition above about 12%
BH1578 lux ind = inducers of Vibrio cholerae quorum light production without autoinducers. V. cholerae BH1578 lux reporter, luminescence, 6 h. activation, % at 18.7 µM. actives 0.16% (n = 350,000). AID 588436; in the data active = activation mostly above about 9.7%, no sharp cut-off
PrPC surface inh = reduces human prion protein on the cell surface. inhibition, % at 13.8 µM. actives 0.43% (n = 370,000). cell surface PrPC, TR-FRET read-out. P04156; in the data active = inhibition above about 24%; note: 0% = median of the test wells and 100% = reference compound wells
Mtb FBA inh = inhibits M. tuberculosis FBA enzyme | AID 588726 | inhibition, % at 1 µM | actives 2.3% (n = 360,000) | purified M. tuberculosis FBA, fluorescence read-out; in the data active = inhibition above about 27%;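 note: 0% = vehicle and 100% = reference inhibitor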
Target sequence (P9WQA3 whole entry, looked up): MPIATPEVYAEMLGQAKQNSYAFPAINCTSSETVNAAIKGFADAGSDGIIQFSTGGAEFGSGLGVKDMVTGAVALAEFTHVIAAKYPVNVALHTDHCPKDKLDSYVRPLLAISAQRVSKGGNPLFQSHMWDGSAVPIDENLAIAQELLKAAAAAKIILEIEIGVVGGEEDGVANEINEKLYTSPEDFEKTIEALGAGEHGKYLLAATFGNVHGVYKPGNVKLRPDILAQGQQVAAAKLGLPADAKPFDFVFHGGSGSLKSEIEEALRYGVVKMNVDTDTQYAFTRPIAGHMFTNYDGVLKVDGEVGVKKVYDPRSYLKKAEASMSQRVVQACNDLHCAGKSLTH
Starred values were filed as active, the others as inactive; i = inactive; / = no result shown; + = active, no number. Rows were chosen to be rich in hits. Some 3.9% of all compounds tested hit in one or more screens of this group.

SMILES | GDH-TPI counter | SARS 3CLpro inh | BH1578 lux ind | PrPC surface inh | Mtb FBA inh
COC(=O)N/N=C/c1ccc(-c2ccc(C)c(Cl)c2)o1 | 28 | 3 | -1 | -1 | 1
COc1ccccc1-c1coc2c(CN3CCC(C)CC3)c(O)ccc2c1=O | 27 | 1 | 0 | -3 | 149*
CN(C)c1ccc(/C=C(/NC(=O)c2ccccc2Cl)C(=O)NCCN2CCOCC2)cc1 | 42* | 6 | -11 | -9 | -2
C=CCOc1ccc(C2OC34CCCCC3C(C#N)(C#N)C2(C#N)C(=N)O4)cc1 (stereo not drawn) | 4 | -4 | i | / | 58*
COc1cc(C#Cc2c(-c3cncn3C)n(C)c3ccc(-c4cc(OC)c(OC)c(OC)c4)cc23)cc(OC)c1 | 30 | / | 1 | 4 | 24
Cc1c(CCC(=O)O)c(=O)oc2cc3oc4c(c3cc12)CCCC4 | 11 | 1 | -2 | 3 | 5
COc1cccc(OC)c1C(=O)OCC(=O)N(c1ccccc1)C1CCCCC1 | 12 | / | -1 | -4 | 5
Cc1nnc(C)n1/N=C/c1ccc(-c2ccccc2Cl)o1 | 46* | -1 | 0 | -5 | 1
CC(C)C[C@H]1CNC(=S)N1CC1CCCN1C[C@H](CC(C)C)N1C[C@H](CC(C)C)N(CCc2ccccc2)C1=S (stereo partly drawn) | 16 | / | -1 | -2 | 4
O=S(=O)(O)c1ccc(N2N=C(c3ccccc3)CC2c2ccccc2)cc1 (stereo not drawn) | 18 | 3 | i | 4 | +
CC(=O)OC[C@H]1O[C@@H](Oc2cc3ccc(=O)oc3cc2OC(C)=O)[C@H](OC(C)=O)[C@@H](OC(C)=O)[C@@H]1OC(C)=O | 11 | / | 0 | -4 | +
CC(=O)OC1=Cc2c(ccc3ccc(=O)oc23)OC1(C)C | 14 | -1 | 0 | -6 | 22
Cc1ccc(N2C(=O)c3ccccc3NC2c2ccccc2O)cc1 (stereo not drawn) | 14 | 5 | i | 0 | 17
CC1(C)CC(=O)C=C(c2ccc3c(c2)OCO3)C1 | 33* | / | i | -10 | 4
CC(=O)c1sc(NC(=O)C2COc3ccccc3O2)nc1C (stereo not drawn) | 17 | -6 | -1 | 41* | 5
O=c1oc2ccc(Cl)cc2cc1-c1ccccc1 | -3 | -3 | 0 | -6 | 1
COc1ccccc1N1CCN(C(=O)CCCN2C(=O)c3cccc4cccc(c34)C2=O)CC1 | 19 | 2 | -1 | -24 | -1
CCOC(=O)C1=CN(C)C=C(C(=O)OCC)C1c1ccsc1 | 9 | 3 | 0 | -4 | +
Cn1c(CNC(=O)OC(C)(C)C)nnc1SCC(=O)N1CCOCC1 | 4 | 1 | i | 4 | 0
CCC(NC(=O)OCc1ccccc1)C(=O)Oc1ccc2ccc(=O)oc2c1 (stereo not drawn) | 20 | 8 | 1 | 7 | +
COc1cc(C#Cc2ccc3cc(CCO)oc(=O)c3c2)cc(OC)c1 | 36* | / | -1 | 6 | 23
COc1ccc(NC(=O)CSc2nnc3n2CCCCC3)cc1 | -3 | 5 | 0 | 2 | 2
COc1ccc(S(=O)(=O)NC2CCN(C#N)CC2)cc1 | / | / | / | 7 | /
O=[N+]([O-])c1cc(/C=N/NC(=S)Nc2ccccc2Cl)ccc1Cl | 33* | 5 | 0 | -6 | -1
CCCc1cc(=O)oc2c(CN3CCOCC3)c(O)ccc12 | 23 | 0 | i | 1 | /
SMILES | GDH-TPI counter | SARS 3CLpro inh | BH1578 lux ind | PrPC surface inh | Mtb FBA inh
CCCCCC(=O)Nc1ccc(C2C(=O)c3ccccc3C2=O)cc1 | -3 | 6 | -2 | 1 | 4
COc1cc(/C=C2\S/C(=N/S(=O)(=O)c3ccccc3)NC2=O)c([N+](=O)[O-])cc1OC | 43* | -6 | 0 | -7 | -2
CCC(C)Nc1cc(C)c(C#N)c2nc3ccccc3n12 (stereo not drawn) | 15 | -8 | -2 | 4 | +
COCCCn1c(=NC(C)=O)c(C#N)cc2c(=O)n3cccc(C)c3nc21 | -1 | 4 | i | 4 | +
COc1ccc(-c2nc3ccccc3[nH]2)cc1 | 8 | 1 | -7 | 1 | 16
CCCC[C@H](C(=O)N(CC)c1ccccc1)[C@@H](O)c1ccc(Cl)cc1 | / | / | / | 1 | /
Cc1cccn2c(=O)c3cc(C#N)c(=NC(=O)c4ccccc4)n(Cc4ccco4)c3nc12 | 16 | / | 2 | 4 | 182*
Cc1c(NS(=O)(=O)c2cccs2)cccc1-c1nc2cccnc2s1 | 18 | 3 | 0 | -1 | 1
NS(=O)(=O)c1ccc(NC(=S)NNC(=O)c2ccc(Br)o2)cc1 | 33* | 1 | i | -6 | 1
Cc1cc(-c2ccc(S(=O)(=O)N(C)Cc3ccccc3)cc2)on1 | 27 | 2 | i | -9 | 2

Compound activity from PubChem.
